CYP2C9 inh: blockers of cytochrome P450 2C9 activity – biochemical, luminescence, ADME assay, primary screen; inhibition, % at 5 µM; 20% of 96,000 active; CYP2C9 Supersomes, luciferin-H conversion;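 active means blocking of liver enzyme CYP2C9 beyond about 50% at 5 µM, limit read from the data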
CYP2C19 act: human CYP2C19 activators, primary screen, biochemical, luminescence; Cytochrome P450 2C19 (Homo sapiens), P33261; recombinant CYP2C19, luciferin-H EGE luminescence; hits give high values; 0 = fully inhibited enzyme, 1 = untreated enzyme; activation factor at 5 µM; 96,000 tested, under 10 active; AID 1025, 2008;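 active means activation factor of at least 2 at 5 µM in the primary screen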
Target sequence (P33261 whole entry, looked up): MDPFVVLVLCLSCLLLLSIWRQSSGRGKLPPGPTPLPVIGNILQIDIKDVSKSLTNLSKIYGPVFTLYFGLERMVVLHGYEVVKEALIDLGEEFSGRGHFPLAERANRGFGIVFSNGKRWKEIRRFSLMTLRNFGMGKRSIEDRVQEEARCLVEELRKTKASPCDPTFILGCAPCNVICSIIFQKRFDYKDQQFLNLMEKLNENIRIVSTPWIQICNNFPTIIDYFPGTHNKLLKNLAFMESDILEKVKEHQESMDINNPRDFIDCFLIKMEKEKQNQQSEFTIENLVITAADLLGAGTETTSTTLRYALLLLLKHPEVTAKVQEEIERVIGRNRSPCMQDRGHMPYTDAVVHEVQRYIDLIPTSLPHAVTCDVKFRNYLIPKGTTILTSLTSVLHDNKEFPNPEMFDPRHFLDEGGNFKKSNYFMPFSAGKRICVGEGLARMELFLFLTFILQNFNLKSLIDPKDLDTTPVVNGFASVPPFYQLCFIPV
sEH inh: soluble epoxide hydrolase inhibitors, primary screen, biochemical, human sEH; Bifunctional epoxide hydrolase 2 (Homo sapiens), P34913; recombinant human sEH enzymatic activity assay; inhibition, % at 2 µM; 0.34% of 91,000 active; AID 707, 2007; in the data active means inhibition above about 80%
CYP2C9 act: human CYP2C9 activators, primary screen, biochemical, luminescence. 1.4% of 96,000 active. Cytochrome P450 2C9 (Homo sapiens), P11712. activation factor at 5 µM. recombinant CYP2C9, luciferin-H conversion; hits give high values; factor 1 = untreated enzyme, 0 = blocked;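 active means activation factor of 2 or more for CYP2C9 at a 5 µM dose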
sEH activator: soluble epoxide hydrolase activators, primary screen, biochemical, human sEH; Bifunctional epoxide hydrolase 2 (Homo sapiens), P34913; purified human sEH enzymatic activity, activator screen; activation, % at 2 µM; 0.04% of 91,000 active; AID 717, 2007; in the data active means activation above about 37%
CYP2C19 inh: blockers of cytochrome P450 2C19 activity – biochemical, luminescence, ADME assay, primary screen; P33261; CYP2C19 Supersomes, luciferin-H EGE luminescence, 30 min; inhibition, % at 5 µM; 21% of 96,000 active; AID 778, 2007;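 active means CYP2C19 inhibition above a set limit at 5 µM in the primary screen, cut at about 50% in these data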
Each line names hits and unclear results; the compound was inactive in the other large screens. Shown are actives, neighbours in structure and some others; about 27% of the full set was active somewhere.

COc1cccc(NC(=O)CCN2CCN(C)CC2)c1	none (no result: sEH inh, sEH activator)
CCCc1cc(C(=O)NCc2ccc(OC)cc2)no1	CYP2C19 inh 65
CC1=C(C(=O)OCC2CCCO2)C(c2ccccc2Cl)NC(=O)N1 (stereo not given)	none (no result: CYP2C9 inh, CYP2C19 act, CYP2C9 act, CYP2C19 inh)
Cc1ccc(C(=O)CSc2nnc(-c3ccco3)n2CC2CCCO2)cc1 (stereo not given)	none
CCN(CCCNC(=O)CCNC(=O)Cn1ccc2ccccc2c1=O)c1ccccc1	CYP2C9 inh 77.0, CYP2C19 inh 67.5
CCOC(=O)C1=C(O)/C(=C\c2cccc(OC)c2)N=C1C	CYP2C19 inh 65.4
O=C(NC(C(=O)N/N=C/c1cccc2ccccc12)c1n[nH]c(=O)c2ccccc12)c1ccccc1 (stereo not given)	CYP2C9 inh 56.1
Cc1cccc(NC(=S)NC(NC(=O)c2ccco2)C(Cl)(Cl)Cl)c1 (stereo not given)	CYP2C9 inh 83.6
O=S(=O)(c1cccc(Cl)c1Cl)N1CCCCC1	CYP2C9 act 2.7, CYP2C19 inh 83
CCOC(=O)N1CCN(S(=O)(=O)c2ccc(F)c(C(=O)Nc3cccc(C)c3C)c2)CC1	none
COc1ccc(-n2c(SCC(=O)Nc3ccccc3)nc3c(c2=O)SCC3)cc1	none
CC(C)n1c(-c2ccc(N(C)C)cc2)nc2ccccc21	CYP2C9 inh 62.1, CYP2C19 inh 61.1
Cc1ccc(OCC(=O)Nc2ccc(N(C)C)cc2)cc1	CYP2C19 inh 87.3
COC(=O)C1=C(C)N(Cc2ccc(OC)c(OC)c2)C(=O)C1	none
CCN(CC)C(=O)N1CCC(NC(=O)c2ccccc2)CC1	none
CCOc1ccc(NC2=NCCC(=O)N2Cc2cccs2)cc1	CYP2C9 inh 56, CYP2C19 inh 50
CC(=O)N(c1ccc2oc(=O)sc2c1)S(=O)(=O)c1ccccc1	CYP2C19 inh 64.7
O=C1CC(C(=O)Nc2nccs2)C(c2ccccc2)O1 (stereo not given)	CYP2C9 inh 60, CYP2C19 inh 87 (no result: sEH inh, sEH activator)
CC(=O)CCc1ccc2oc(C(=O)O)c(C)c2c1	none
CCCCOc1ccccc1C1NC(=O)NC(C)=C1C(=O)OCc1ccco1 (stereo not given)	CYP2C9 inh 72.6, CYP2C19 inh 60.9
O=C(CSc1nnc(-c2ccccc2)o1)n1c2c(c3ccccc31)CCCC2	none
O=C1c2ccc(Oc3ccc4c(c3)C(=O)N(CCCO)C4=O)cc2C(=O)N1CCCO	none
Cc1noc(C)c1CSc1nnc2scc(-c3ccc(Cl)cc3)n12	none
O=C(Nc1ccccc1C(=O)NCCc1ccccc1)c1ccco1	CYP2C9 inh 71, CYP2C19 inh 54
CCOC(=O)c1cc(NC(=O)CSc2nnc(CN3CCOCC3)n2C)ccc1Cl	none (no result: CYP2C9 inh, CYP2C19 act, CYP2C9 act, CYP2C19 inh)
Cc1ccccc1C(=O)N1CCC(C(=O)Nc2cccc(F)c2)CC1	CYP2C9 inh 50.6
O=C1CC(c2ccc(Cl)c(Cl)c2)CC(O)=C1C=NCCN1CCNCC1 (stereo not given)	none (no result: sEH inh, sEH activator)
CN1CCN(c2ccccc2NC(=O)COc2ccccc2)CC1	none
COc1ccccc1-c1nc(-c2ccc(C)nc2OC)no1	CYP2C19 inh 62
CCn1c(CSc2nc3ccccc3s2)nnc1SCC(=O)OC(C)(C)C	none
COc1cc(C2N3CC4(C)CN2CC(C)(C3)C4)ccc1O (stereo not given)	none
CCN(CC)S(=O)(=O)c1ccc(OC(C)C)nc1	CYP2C19 inh 79
O=C(c1ccccc1)c1ccc(OCC(O)CN2CCN(S(=O)(=O)N3CCCCC3)CC2)cc1 (stereo not given)	CYP2C9 inh 97.7, CYP2C19 inh 85.1
CCOc1ccc(-n2c(SCC(N)=O)nc3c(c2=O)SCC3)cc1	none (no result: sEH inh, sEH activator)
CCC(C)(C)n1nnnc1C(c1cc2ccc(OC)cc2[nH]c1=O)N1CCc2ccccc21 (stereo not given)	CYP2C9 inh 98.4, CYP2C19 inh 53.7
CCCCc1ccc(/C=C2\C(=O)c3ccccc3C(O)=C2C(=O)OCC)cc1	CYP2C9 inh 90, CYP2C19 inh 67
Cn1c(CSc2nc3ccccc3s2)nnc1SCC(=O)NCCCN1CCOCC1	none (no result: CYP2C9 inh, CYP2C19 act, CYP2C9 act, CYP2C19 inh)
O=C(Cn1cc(C(=O)c2cccs2)c2ccccc21)NCc1ccc2c(c1)OCO2	CYP2C9 inh 73, CYP2C19 inh 64 (no result: sEH inh, sEH activator)
O=C(CSCc1c(Cl)cccc1Cl)Nc1ccc2c(c1)OCO2	CYP2C9 inh 75.0

Assay outcomes as filed in PubChem.
